Laboratory results: PubChem BioAssay AID1159580 (chemical genetic matrix, 2015)
“And” between values parts separate entries of the source, which are not always exact repeats. Identical values can stand only once. Hit rate of the full screen: of about 5,500 compounds, about 2,000 (36%) were called active. Inconclusive results (about 18%) are left out. No stated cut-off is given here; in the data, active means normalized growth mostly below about 0.91 (no sharp cut-off); inconclusive means no clear call, values can overlap the other calls; inactive means mostly above about 0.92. The list shows a part of the results.

Experiment: chemical genetic growth profiling, strain panel (AID 1159580);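 further: tested at 20 µM; growth read once vehicle control cultures reached saturation at 30 °C; 1 = growth at the plate median or of vehicle wells; lower values mean less growth of the strain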
Conditions: S. cerevisiae deletion strains, growth OD

Measured: normalized growth

CC(=O)OC(C)C[N+](C)(C)C (stereo not given)
inactive: locus YAL013W, strain DEP1, active compounds read low 1.02 and 1 | locus YAL021C, strain ccr4, active compounds read low 1 | locus YAL026C, strain drs2, active compounds read low 1 | locus YAL030W, strain snc1, active compounds read low 1 | locus YAL040C, strain CLN3, active compounds read low 0.999 | locus YBL061C, strain skt5, active compounds read low 1.01 | locus YBR009C, strain hhf1, active compounds read low 1 | locus YBR021W, strain FUR4, active compounds read low 1.03 | locus YBR023C, strain chs3, active compounds read low 1 | locus YBR171W, strain sec66, active compounds read low 0.994 | locus YBR229C, strain ROT2, active compounds read low 1.01 | locus YBR231C, strain swc5, active compounds read low 0.991 | locus YBR279W, strain paf1, active compounds read low 1 | locus YCL011C, strain gbp2, active compounds read low 1.01 | locus YCL016C, strain dcc1, active compounds read low 1.01 | locus YCL029C, strain bik1, active compounds read low 1.01 | locus YCL061C, strain MRC1 (second series), active compounds read low 1 | locus YCL069W, strain vba3, active compounds read low 1 | locus YCR088W, strain abp1, active compounds read low 1.01 | locus YDL005C, strain med2, active compounds read low 1.02 | locus YDL035C, strain GPR1, active compounds read low 1.03 | locus YDL040C, strain nat1, active compounds read low 1 | locus YDL074C, strain BRE1, active compounds read low 1.01 | locus YDL101C, strain DUN1, active compounds read low 1 | locus YDL134C, strain PPH21, active compounds read low 1.02 | locus YDL185W, strain tfp1, active compounds read low 1.02 | locus YDL192W, strain arf1, active compounds read low 1.02 | locus YDR001C, strain nth1, active compounds read low 0.993 | locus YDR069C, strain doa4, active compounds read low 0.988 | locus YDR101C, strain arx1, active compounds read low 0.996 | locus YDR137W, strain rgp1, active compounds read low 0.99 | locus YDR150W, strain NUM1, active compounds read low 1.02 and 0.997 | locus YDR159W, strain sac3, active compounds read low 1 | locus YDR162C, strain NBP2, active compounds read low 1.05 | locus YDR195W, strain ref2 0.982 | locus YDR297W, strain sur2, active compounds read low 1 | locus YDR318W, strain mcm21, active compounds read low 1.01 | locus YDR334W, strain swr1, active compounds read low 0.997 | locus YDR335W, strain msn5, active compounds read low 0.998 | locus YDR363W, strain ESC2, active compounds read low 0.965 | locus YDR388W, active compounds read low 1.02 | locus YDR392W, strain spt3, active compounds read low 1 | locus YDR502C, strain sam2, active compounds read low 1.01 | locus YEL003W, strain gim4, active compounds read low 1.01 | locus YEL037C, strain rad23, active compounds read low 1 | locus YEL061C, strain CIN8 (second series), active compounds read low 0.995 | locus YEL061C, strain CIN8, active compounds read low 1.01 | locus YER002W, strain NOP16, active compounds read low 0.981 | locus YER015W, strain faa2, active compounds read low 0.988 | locus YER016W, strain bim1, active compounds read low 0.994 | locus YER110C, active compounds read low 1.02 | locus YER111C, strain swi4, active compounds read low 1.01 | locus YER155C, strain BEM2 (second series), active compounds read low 0.992 | locus YER155C, strain BEM2, active compounds read low 1.01 | locus YER167W, strain BCK2, active compounds read low 1.02 | locus YFR010W, strain ubp6, active compounds read low 0.989 | locus YGL078C, strain dbp3, active compounds read low 1.02 | locus YGL086W, strain mad1, active compounds read low 1 | locus YGL167C, strain pmr1, active compounds read low 1.01 | locus YGL173C, strain kem1, active compounds read low 1 | locus YGL227W, strain vid30, active compounds read low 0.986 | locus YGL240W, strain doc1, active compounds read low 0.985 | locus YGL248W, strain PDE1, active compounds read low 0.99 | locus YGL253W, strain hxk2, active compounds read low 1 | locus YGR135W, strain pre9, active compounds read low 1.06 | locus YGR252W, strain gcn5, active compounds read low 1.04 | locus YHR013C, strain ard1, active compounds read low 1.02 | locus YHR027C, strain rpn1, active compounds read low 1 | locus YHR030C, strain SLT2, active compounds read low 1.01 and 1.02 | locus YHR079C, strain IRE1 (second series), active compounds read low 1.01 | locus YHR079C, strain IRE1, active compounds read low 1 | locus YHR094C, strain hxt1, active compounds read low 1.02 | locus YHR129C, strain ARP1, active compounds read low 1 | locus YHR142W, strain chs7, active compounds read low 1.01 | locus YHR200W, strain rpn10, active compounds read low 1.02 | locus YIL066C, strain RNR3, active compounds read low 1.02 | locus YIL073C, strain SPO22, active compounds read low 1.13 | locus YIL125W, strain kgd1, active compounds read low 1.01 | locus YIR030C, strain dcg1, active compounds read low 1.01 | locus YJL092W, strain hpr5, active compounds read low 0.993 | locus YJL095W, strain BCK1 (second series), active compounds read low 1.01 | locus YJL095W, strain BCK1, active compounds read low 1.02 and 1.03 | locus YJL115W, strain asf1, active compounds read low 0.995 | locus YJL129C, strain trk1, active compounds read low 0.987 | locus YJL134W, strain LCB3, active compounds read low 1.01 | locus YJL154C, strain vps35, active compounds read low 1.01 | locus YJL164C, strain tpk1, active compounds read low 1.01 | locus YJL166W, strain qcr8, active compounds read low 0.976 | locus YJL168C, strain set2, active compounds read low 1.01 | locus YJL187C, strain SWE1 (second series), active compounds read low 1.02 | locus YJL187C, strain SWE1, active compounds read low 1.01 | locus YJR043C, strain POL32, active compounds read low 1.02 | locus YJR066W, strain TOR1, active compounds read low 0.985 | locus YJR075W, strain HOC1, active compounds read low 1.02 | locus YKL009W, strain mrt4, active compounds read low 1.04 | locus YKL068W, active compounds read low 1.02 | locus YKL085W, strain MDH1 (second series), active compounds read low 1.01 | locus YKL085W, strain MDH1, active compounds read low 1.01 | locus YKL160W, strain elf1, active compounds read low 0.987 | locus YKL190W, strain CNB1, active compounds read low 1.02 | locus YKR001C, strain vps1, active compounds read low 1.02 | locus YKR026C, strain gcn3, active compounds read low 0.985 | locus YKR091W, strain srl3, active compounds read low 0.996 | locus YLL001W, strain dnm1, active compounds read low 0.97 | locus YLL026W, active compounds read low 0.989 | locus YLL041C, strain sdh2, active compounds read low 1.01 | locus YLR027C, strain aat2, active compounds read low 0.989 | locus YLR039C, strain RIC1, active compounds read low 1.06 | locus YLR058C, strain SHM2, active compounds read low 1.01 | locus YLR102C, strain apc9, active compounds read low 1 | locus YLR113W, strain HOG1, active compounds read low 0.981 | locus YLR221C, strain rsa3, active compounds read low 1 | locus YLR258W, strain gsy2, active compounds read low 1 | locus YLR262C, strain YPT6 (second series), active compounds read low 0.994 | locus YLR262C, strain YPT6, active compounds read low 1.05 | locus YLR268W, strain sec22, active compounds read low 1.01 | locus YLR320W, strain mms22, active compounds read low 0.999 | locus YLR330W, strain CHS5, active compounds read low 1.01 | locus YLR342W, strain FKS1 (second series), active compounds read low 1.05 | locus YLR342W, strain FKS1, active compounds read low 1 | locus YLR357W, strain rsc2, active compounds read low 0.981 | locus YLR370C, strain arc18, active compounds read low 1 | locus YLR371W, strain rom2, active compounds read low 1.01 | locus YLR384C, strain iki3, active compounds read low 0.996 | locus YLR418C, strain cdc73, active compounds read low 1.06 | locus YML016C, strain PPZ1, active compounds read low 0.999 | locus YML032C, strain rad52, active compounds read low 1.01 | locus YML120C, strain ndi1, active compounds read low 1 | locus YML124C, strain tub3, active compounds read low 1.01 | locus YMR058W, strain fet3, active compounds read low 0.991 | locus YMR078C, strain ctf18, active compounds read low 1.02 | locus YMR125W, strain sto1, active compounds read low 0.993 | locus YMR129W, active compounds read low 0.993 | locus YMR205C, strain PFK2, active compounds read low 1 | locus YMR223W, strain ubp8, active compounds read low 1.07 | locus YMR231W, strain pep5, active compounds read low 0.994 | locus YMR307W, strain GAS1, active compounds read low 1.03 | locus YNL067W, strain RPL9B, active compounds read low 1.02 | locus YNL071W, strain lat1, active compounds read low 0.999 | locus YNL153C, strain GIM3, active compounds read low 1.01 | locus YNL175C, strain NOP13, active compounds read low 1.01 | locus YNL183C, strain NPR1, active compounds read low 0.969 | locus YNL197C, strain WHI3, active compounds read low 1 | locus YNL209W, strain ssb2, active compounds read low 1 | locus YNL224C, strain SQS1, active compounds read low 0.983 | locus YNL233W, strain BNI4, active compounds read low 1.01 | locus YNL248C, strain rpa49, active compounds read low 0.988 | locus YNL250W, strain rad50, active compounds read low 1.05 | locus YNL271C, strain bni1, active compounds read low 1.02 | locus YNL298W, strain CLA4, active compounds read low 1.02 | locus YNL307C, strain MCK1, active compounds read low 1.03 | locus YNL322C, strain KRE1 (second series), active compounds read low 1.01 | locus YNL322C, strain KRE1, active compounds read low 1.01 | locus YNR049C, strain mso1, active compounds read low 1.01 | locus YNR052C, strain pop2, active compounds read low 1.01 | locus YOL012C, strain htz1 1.09 | locus YOL147C, strain pex11, active compounds read low 1.02 | locus YOR001W, strain rrp6, active compounds read low 0.987 | locus YOR061W, strain CKA2, active compounds read low 1.01 | locus YOR069W, strain VPS5, active compounds read low 1.01 | locus YOR070C, strain gyp1, active compounds read low 1 | locus YOR080W, strain dia2, active compounds read low 1.01 | locus YOR083W, strain WHI5 (second series), active compounds read low 1 | locus YOR083W, strain WHI5, active compounds read low 0.977 | locus YOR106W, strain vam3, active compounds read low 0.994 | locus YOR136W, strain idh2, active compounds read low 1.01 | locus YOR144C, strain elg1, active compounds read low 1.01 | locus YOR184W, strain ser1, active compounds read low 1.02 | locus YOR231W, strain MKK1, active compounds read low 0.947 | locus YOR265W, strain rbl2, active compounds read low 1 | locus YOR270C, strain vph1, active compounds read low 1.02 | locus YOR290C, strain snf2, active compounds read low 0.989 | locus YOR316C, strain cot1, active compounds read low 1.01 | locus YPL051W, strain arl3, active compounds read low 0.999 | locus YPL055C, strain LGE1, active compounds read low 1.02 | locus YPL078C, strain atp4, active compounds read low 0.981 | locus YPL106C, strain sse1, active compounds read low 1.01 | locus YPL240C, strain hsp82, active compounds read low 1 | locus YPL241C, strain CIN2, active compounds read low 1 | locus YPL256C, strain CLN2, active compounds read low 1.03 | locus YPR119W, strain clb2, active compounds read low 1.01 | locus YPR141C, strain kar3, active compounds read low 1.01 | locus YPR163C, strain tif3, active compounds read low 1.02 | locus YPR167C, strain met16, active compounds read low 1.01 | strain wtn01, active compounds read low 1
